Source: PubChem BioAssay (Tox21)
Values without a mark were called inactive. Results filed as inconclusive are left out. Entries that show only a call come without a potency. Active and inactive are the calls of the source. Unless noted, calls follow the shape of the dose curve; as a rule, active = well fitted curve in the direction sought with a large enough effect in the repeat runs; inconclusive = weak or mixed curves; inactive = no such curve, though single readings can be large; an effect the other way counts as inactive or inconclusive.

Experiments:
[1] = qHTS assay to identify small molecule agonists of the hypoxia (HIF-1) signaling pathway - cell viability counter screen (AID 1224844; calls by dose curve; also: nearly all actives have a fitted effect of over 50% in size)
Method in brief: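 Multiplexed with the HRE beta-lactamase assay, this viability read used CellTiter-Glo luminescence (30 min, RT) on HRE-bla ME-180 cells treated 17 hrs with compounds in 0.5% dialyzed FBS medium.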

[2] = qHTS assay to identify small molecule agonists of H2AX (AID 1224845; active = well fitted activation curve with a large enough effect in the signal ratio in the repeat runs, not every such curve was filed as active; the % refers to the signal ratio)
Method in brief: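 Phospho-H2AX Ser139 measured by HTRF (ex 320 nm; em 665 and 620 nm) after 24 hr antibody incubation. Compounds, 15 concentrations, 0.76% DMSO, were applied to CHO-K1 cells for 3hr at 37C before lysis.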

[3] = qHTS assay to identify small molecule agonists of the hypoxia (HIF-1) signaling pathway (AID 1224846; active = well fitted activation curve with a large enough effect in the signal ratio in the repeat runs, not every such curve was filed as active; the % refers to the signal ratio)
Method in brief: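 Hypoxia-pathway activation was scored as increased beta-lactamase from an HRE-controlled reporter in ME-180 cells; plated at 2,000 cells per well with 0.5% dialyzed FBS, they were exposed 17 hrs to compounds and then given CCF4-AM.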

[4] = qHTS RealTime-Glo MT Cell Viability Assay in HepG2 cells - 24 hour (AID 1224867); also: nearly all actives have a fitted effect of over 50% in size
Method in brief: (§1)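 HepG2 cells (600/well) were dispensed with RealTime-Glo reagents, incubated 5 h at 37 °C, then treated with compounds in DMSO for up to 40 h. Nonlytic NanoLuc luminescence reflecting viable cells was read at each stated time point.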

[5] = qHTS RealTime-Glo MT Cell Viability Assay in HEK293 cells - 32 hour (AID 1224868); also: nearly all actives have a fitted effect of over 50% in size; also: potency is read from the fitted curve at half-maximal effect
Method in brief: (§2)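 HEK293 cells seeded with NanoLuc/prosubstrate reagent, rested 5 h at 37 C, then dosed and kept at 37 C up to 40 h. Nonlytic real-time luminescence from viable cells read at 0, 8, 16, 24, 32 and 40 h.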

[6] = A CellTox Green Cytotoxicity Assay to monitor cytotoxicity in HEK293 cells - 0 hour (AID 1224869); also: nearly all actives have a fitted effect of over 50% in size; also: potency is read from the fitted curve at half-maximal effect
Method in brief: (§3)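 Seeding of HEK293 cells together with cytotoxicity dye preceded a 5 h incubation at 37 C/5% CO2. Test compounds in DMSO were then added and fluorescence monitored across 40 h.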

[7] = qHTS RealTime-Glo MT Cell Viability Assay in HepG2 cells - 40 hour (AID 1224870); also: nearly all actives have a fitted effect of over 50% in size
Method in brief: (§4)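 Real-time viability: cells seeded at 600 per well together with NanoLuc and cell-permeant prosubstrate, compounds added after 5 h incubation. Luminescence tracked at 0, 8, 16, 24, 32 and 40 h of exposure.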

[8] = A CellTox Green Cytotoxicity Assay to monitor cytotoxicity in HEK293 cells - 40 hour (AID 1224871); also: nearly all actives have a fitted effect of over 45% in size; also: potency is read from the fitted curve at half-maximal effect
Method in brief: as §3

[9] = qHTS RealTime-Glo MT Cell Viability Assay in HEK293 cells - 16 hour (AID 1224872)
Method in brief: as §2

[10] = qHTS RealTime-Glo MT Cell Viability Assay in HepG2 cells - 8 hour (AID 1224873); also: nearly all actives have a fitted effect of over 55% in size
Method in brief: as §4

[11] = qHTS RealTime-Glo MT Cell Viability Assay in HEK293 cells - 40 hour (AID 1224874); conditions: RealTime-Glo luminescence; max response: hits give low values; also: nearly all actives have a fitted effect of over 50% in size; also: potency is read from the fitted curve at half-maximal effect
Method in brief: (§5)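 Tox21 screen in HEK293 using RealTime-Glo MT chemistry, with cells and reagent co-dispensed. Luminescence proportional to viable cell number was captured at intervals during 40 h compound exposure at 37 C.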

[12] = A CellTox Green Cytotoxicity Assay to monitor cytotoxicity in HEK293 cells - 24 hour (AID 1224875); also: nearly all actives have a fitted effect of over 45% in size; also: potency is read from the fitted curve at half-maximal effect
Method in brief: as §3

[13] = A CellTox Green Cytotoxicity Assay to monitor cytotoxicity in HepG2 cells - 16 hour (AID 1224876); also: nearly all actives have a fitted effect of over 45% in size; also: potency is read from the fitted curve at half-maximal effect
Method in brief: (§6)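 Nonlytic assay: viable cells exclude the dye, so fluorescence scales with cell death. HepG2 at 600 cells/well, compounds added after 5 h, signal read across 40 h.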

[14] = qHTS RealTime-Glo MT Cell Viability Assay in HepG2 cells - 32 hour (AID 1224877); also: nearly all actives have a fitted effect of over 55% in size
Method in brief: as §1

[15] = A CellTox Green Cytotoxicity Assay to monitor cytotoxicity in HepG2 cells - 24 hour (AID 1224878); also: nearly all actives have a fitted effect of over 45% in size; also: potency is read from the fitted curve at half-maximal effect
Method in brief: as §6

[16] = A CellTox Green Cytotoxicity Assay to monitor cytotoxicity in HepG2 cells - 40 hour (AID 1224879); also: nearly all actives have a fitted effect of over 40% in size; also: potency is read from the fitted curve at half-maximal effect
Method in brief: as §6

[17] = qHTS RealTime-Glo MT Cell Viability Assay in HEK293 cells - 0 hour (AID 1224880)
Method in brief: as §5

[18] = qHTS assay to identify small molecule agonists of H2AX - cell viability counter screen (AID 1224847; calls by dose curve;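 also: wild-type CHO-K1 cells; top concentration of the series differs between compounds; nearly all actives have a fitted effect of over 30% in size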)
Method in brief: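 Counter-screen for viability: CellTiter-Glo ATP luminescence read after 3 h compound treatment (15-point titration, 0.76% DMSO final) of CHO-K1 cells at 37C, with 30 min room-temperature reagent incubation.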

[19] = qHTS assay to identify small molecule antagonists of the estrogen related receptor (ERR) signaling pathway from Tox21 library (AID 1224848); also: nearly all actives have a fitted effect of over 50% in size
Method in brief: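 Antagonist-mode screen of the Tox21 10K library in an NTP-provided ERR reporter cell line; 18 h compound exposure at 37 C, luminescence measured with ONE-Glo.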

[20] = qHTS assay to identify small molecule agonists of the estrogen related receptor (ERR) signaling pathway from Tox21 library (AID 1224849; calls by dose curve; also: nearly all actives have a fitted effect of over 15% in size); conditions: ERR reporter cell line, ONE-Glo luciferase, 18 h; at 92.4 µM (top of the series) unless noted
Method in brief: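 Six hours post-seeding at 37 C/5% CO2, ERR cells receive DMSO-solubilised compounds; after 18 h at 37 C, ONE-Glo reagent is applied and luminescence recorded.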

## CC(=O)NCCCS(=O)(=O)O
[1]
  Potency: inactive
[2]
  Potency: inactive
[3]
  outcome: inactive
[4]
  Potency: inactive
[5]
  Potency: inactive
[6]
  Potency: 18.9 µM (active)
[7]
  Potency: inactive
[8]
  Potency: 16.9 µM (active)
[9]
  Potency: inactive
[10]
  Potency: inactive
[11]
  max response: 14.9%
[12]
  Potency: 16.9 µM (active)
[13]
  Potency: 18.9 µM (active)
[14]
  Potency: inactive
[15]
  Potency: 18.9 µM (active)
[16]
  Potency: 18.9 µM (active)
[17]
  Potency: inactive

## C1CCC2OC2C1 (centres undefined)
[1]
  Potency: inactive
[2]
  Potency: inactive
[3]
  outcome: inactive
[4]
  Potency: inactive
[5]
  Potency: inactive
[6]
  Potency: inactive
[7]
  Potency: inactive
[8]
  Potency: inactive
[9]
  Potency: inactive
[10]
  Potency: inactive
[11]
  max response: 4.85%
[13]
  Potency: inactive
[14]
  Potency: inactive
[15]
  Potency: inactive
[16]
  Potency: inactive
[17]
  Potency: inactive

## CCCCCCCCCCCCCCCC(=O)OC/C=C(C)/C=C/C=C(C)/C=C/C1=C(C)CCCC1(C)C
[1]
  Potency: inactive
[2]
  Potency: inactive
[3]
  outcome: inactive
[4]
  Potency: inactive
[5]
  Potency: inactive
[6]
  Potency: inactive
[7]
  Potency: inactive
[8]
  Potency: inactive
[9]
  Potency: inactive
[10]
  Potency: inactive
[11]
  max response: -5.46%
[13]
  Potency: inactive
[14]
  Potency: inactive
[15]
  Potency: inactive
[16]
  Potency: inactive
[17]
  Potency: inactive

## CC(=O)/C=C/C1C(C)=CCCC1(C)C (centres undefined)
[1]
  Potency: inactive
[2]
  Potency: inactive
[3]
  outcome: inactive
[4]
  Potency: inactive
[6]
  Potency: inactive
[7]
  Potency: inactive
[8]
  Potency: inactive
[9]
  Potency: inactive
[10]
  Potency: inactive
[12]
  Potency: inactive
[13]
  Potency: inactive
[14]
  Potency: inactive
[15]
  Potency: inactive
[17]
  Potency: inactive

## CC(C)(C)c1cc(CCC(=O)OCC(COC(=O)CCc2cc(C(C)(C)C)c(O)c(C(C)(C)C)c2)(COC(=O)CCc2cc(C(C)(C)C)c(O)c(C(C)(C)C)c2)COC(=O)CCc2cc(C(C)(C)C)c(O)c(C(C)(C)C)c2)cc(C(C)(C)C)c1O
[1]
  Potency: inactive
[2]
  Potency: inactive
[3]
  outcome: inactive
[4]
  Potency: inactive
[5]
  Potency: inactive
[6]
  Potency: inactive
[7]
  Potency: inactive
[8]
  Potency: inactive
[9]
  Potency: inactive
[10]
  Potency: inactive
[11]
  max response: 0.256%
[12]
  Potency: inactive
[13]
  Potency: inactive
[14]
  Potency: inactive
[15]
  Potency: inactive
[17]
  Potency: inactive

## COCCCCCCCCOCCC[Si](C)(O[Si](C)(C)C)O[Si](C)(C)C
[1]
  Potency: inactive
[2]
  Potency: inactive
[3]
  outcome: inactive
[4]
  Potency: inactive
[5]
  Potency: 3.89 µM (active)
[6]
  Potency: inactive
[10]
  Potency: inactive
[11]
  Potency: 2.75 µM (active)
[12]
  Potency: inactive
[13]
  Potency: inactive
[14]
  Potency: inactive
[15]
  Potency: inactive
[16]
  Potency: 21.9 µM (active)

## Cn1c(=O)c2c(ncn2CC(O)CO)n(C)c1=O (centres undefined)
[1]
  Potency: inactive
[2]
  Potency: inactive
[18]
  Potency: inactive
[19]
  Potency: inactive
[20]
  activity change, positive = activation: 6.5% [at 42.5 µM]
[4]
  Potency: inactive
[5]
  Potency: inactive
[6]
  Potency: inactive
[7]
  Potency: inactive
[9]
  Potency: inactive
[10]
  Potency: inactive
[11]
  max response: 2.79%
[14]
  Potency: inactive
[17]
  Potency: inactive

## CCCCC(CC)COCCCN (centres undefined)
[1]
  Potency: inactive
[2]
  Potency: inactive
[3]
  outcome: inactive
[20]
  activity change, positive = activation: -26.6%
[4]
  Potency: inactive
[6]
  Potency: inactive
[7]
  Potency: inactive
[8]
  Potency: inactive
[10]
  Potency: inactive
[12]
  Potency: inactive
[13]
  Potency: inactive
[14]
  Potency: inactive
[16]
  Potency: inactive
[17]
  Potency: inactive

## Oc1ccc(O)c2c(O)cccc12
[1]
  Potency: inactive
[2]
  Potency: inactive
[18]
  Potency: inactive
[19]
  Potency: inactive
[20]
  activity change, positive = activation: 1.72%
[4]
  Potency: inactive
[5]
  Potency: inactive
[6]
  Potency: inactive
[7]
  Potency: inactive
[8]
  Potency: inactive
[10]
  Potency: inactive
[11]
  max response: -0.428%
[12]
  Potency: inactive
[13]
  Potency: inactive
[14]
  Potency: inactive
[15]
  Potency: inactive
[16]
  Potency: inactive
[17]
  Potency: inactive

## CC(=O)O[C@H]1C[C@@H]2CC[C@@H]3[C@H](CC[C@@]4(C)[C@H]3C[C@H]([N+]3(C)CCCCC3)[C@@H]4OC(C)=O)[C@@]2(C)C[C@@H]1N1CCCCC1
[1]
  Potency: inactive
[2]
  Potency: inactive
[3]
  outcome: inactive
[4]
  Potency: inactive
[5]
  Potency: inactive
[6]
  Potency: inactive
[7]
  Potency: inactive
[8]
  Potency: inactive
[9]
  Potency: inactive
[10]
  Potency: inactive
[11]
  max response: 3.64%
[12]
  Potency: inactive
[13]
  Potency: inactive
[14]
  Potency: inactive
[15]
  Potency: inactive
[16]
  Potency: inactive
[17]
  Potency: inactive

## O=S(=O)(O)c1ccc(O)c2ncccc12
[1]
  Potency: inactive
[2]
  Potency: inactive
[3]
  outcome: inactive
[4]
  Potency: inactive
[5]
  Potency: inactive
[6]
  Potency: inactive
[7]
  Potency: inactive
[8]
  Potency: inactive
[9]
  Potency: inactive
[10]
  Potency: inactive
[11]
  max response: 27.2%
[13]
  Potency: inactive
[14]
  Potency: inactive
[15]
  Potency: inactive
[17]
  Potency: inactive

## O=C(O)C1CCC(C(=O)O)CC1 (centres undefined)
[1]
  Potency: inactive
[2]
  Potency: inactive
[3]
  outcome: inactive
[19]
  Potency: inactive
[4]
  Potency: inactive
[5]
  Potency: inactive
[6]
  Potency: inactive
[7]
  Potency: inactive
[8]
  Potency: inactive
[9]
  Potency: inactive
[10]
  Potency: inactive
[11]
  max response: -2.66%
[12]
  Potency: inactive
[13]
  Potency: inactive
[14]
  Potency: inactive
[15]
  Potency: inactive
[16]
  Potency: inactive

## CCOc1cc(OCC)c(C(=O)CCC(=O)O)cc1OCC
[1]
  Potency: inactive
[2]
  Potency: inactive
[3]
  outcome: inactive
[4]
  Potency: inactive
[6]
  Potency: inactive
[9]
  Potency: inactive
[10]
  Potency: inactive
[12]
  Potency: inactive
[13]
  Potency: inactive
[14]
  Potency: inactive
[15]
  Potency: inactive
[16]
  Potency: inactive

## Cc1cc(NC(=O)C(=O)O)cc(C)c1Oc1ccc(O)c2c1CCC2
[1]
  Potency: inactive
[2]
  Potency: inactive
[3]
  outcome: inactive
[20]
  activity change, positive = activation: 1.77%
[4]
  Potency: inactive
[6]
  Potency: inactive
[8]
  Potency: inactive
[9]
  Potency: inactive
[10]
  Potency: inactive
[11]
  max response: -8.77%
[13]
  Potency: inactive
[14]
  Potency: inactive
[15]
  Potency: inactive
[16]
  Potency: inactive
[17]
  Potency: inactive
